# This is a sample that favours compounds with a hit; in the whole collection about 2.2% have one here.
# V-ATPase pH: regulators of yeast V-ATPase proton pumping, primary screen, pHLuorin cytosolic pH fluorescence; response, % at 10 µM; AID 504577, 2011; S. cerevisiae; 0.37% of 350,000 active; in the data active = response mostly above about 7.3%, no sharp cut-off; inactive = mostly below about 5.4%; note: actives read high
# VLA-4 inh: inhibition in human VLA-4 binding assay, primary screen, VLA-4 allosteric modulator project, MLPCN library, flow cytometry, VLA-4 expressing cells; inhibition, % (about 7 µM as worked out from the volumes in the protocol); 0.2% of 330,000 active; ligand binding flow cytometry; in the data active = inhibition above about 50%
# MEX-5 binding: MEX-5 zinc finger RNA-binding disruptors – biochemical, C. elegans, fluorescence polarization, MLPCN library, primary screen. Zinc finger protein mex-5 (Caenorhabditis elegans), Q9XUB2. MEX-5/FITC-TCR2 RNA binding; hits give low values. activity score (negative = inhibition of binding), % at 10 µM. 0.38% of 300,000 active. AID 1832, 2009;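 active = inhibition past about -25% in most replicates, and total fluorescence under double the plate's negative control median, limit read from the data; inconclusive = replicates evenly split on the limit, or fluorescence at least double controls; inactive = too little inhibition in most replicates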
# Exocytosis inh: LAMP-1 surface exposure blockers, TALL-104 cells – cell-based, flow cytometry, MLPCN library, primary screen. TALL-104 LAMP-1 surface exposure; cells stimulated with thapsigargin and PMA. 0.66% of 360,000 active. AID 651702, 2012. inhibition, % at 10 µM;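 active = inhibition above about 55%, limit read from the data; inconclusive = no clear call, values can overlap the other calls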
# HTR2A ag: mouse Htr2a agonists via beta-arrestin recruitment, primary screen, cell-based, luminescence. 0.66% of 360,000 active. CHO-K1 mHTR2A beta-arrestin complementation; percent of 30 µM serotonin response. 5-hydroxytryptamine receptor 2A (Mus musculus), P35363. activation, % at 7.6 µM;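 active = activation above a run cutoff, the mean activation of all tested compounds plus 3 SD, cut at about 14% in these data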
# GASC-1 inh: inhibitors of GASC-1 histone demethylase, primary screen, biochemical, fluorescence, DELFIA europium; GST-JMJD2C(1-420) H3K9me3 demethylation; inhibition, % at 2.35 µM; 0.069% of 330,000 active; AID 2099, 2009;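 active = more than half of a compound's replicate wells show inhibition beyond 50%, single wells judged on their own value; inconclusive = some, but no more than half, of replicates pass 50% inhibition; inactive = no replicate passes 50% inhibition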;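 note: signal counts dimethyl H3K9 product captured on neutravidin plate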
# VLA-4 mod pick: retest of VLA-4 allosteric modulators, confirmation, cell-based, cherry-picked plates, U937, HUTS-21 LIBS antibody. shares compounds with VLA-4 inh. U937 cells, HUTS-21 LIBS mAb binding, flow cytometry; LDV ligand present at threefold Kd. inhibition, % at 6.7 µM. 2% of 1,300 active. AID 2813, 2010; in the data active = inhibition above about 40%
# VATPase regulator: yeast V-ATPase proton pumping modulators, confirmation, S. cerevisiae, pH-sensitive GFP, second cherry-pick; shares compounds with V-ATPase pH; S. cerevisiae pHLuorin cytosolic pH, V-ATPase proton transport; response, % at 10 µM; 2% of 980 active; in the data active = response above about 24%
# MOR ag counter: OPRM1 agonists via beta-arrestin recruitment, confirmation, counter-screen for mouse HTR2A agonist project, cell-based, luminescence, single concentration; shares compounds with HTR2A ag; U2OS OPRM1 beta-arrestin PathHunter; DMSO 0%, DAMGO 9.3 µM 100%; activation, % at 9.3 µM; 5.3% of 2,300 active;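 active = mean activation above the mean of DMSO-only wells plus 3 SD, cut at about 0.5% in these data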
# HTR2A ag conf: mouse HTR2A agonists, beta-arrestin recruitment, confirmation, cell-based, luminescence, CHO-K1 PathHunter, triplicate. activation, % at 7.6 µM. DMSO 0%, 30 µM serotonin 100%. shares compounds with HTR2A ag. 19% of 2,300 active;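 active = mean activation across triplicates above the hit threshold derived in the original primary screen, cut at about 15% in these data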
# Granule exo CP1: inhibitors of lytic granule exocytosis, confirmation, TALL-104 cells, flow cytometry, Cherry Pick01; LAMP-1 externalization; stimulated with PMA plus thapsigargin; 11% of 1,500 active; shares compounds with Exocytosis inh; inhibition, % at 10 µM; in the data active = inhibition above about 60%
# Hits are given with their value; - = inactive; ? = inconclusive; . = no result shown.
SMILES,V-ATPase pH,VLA-4 inh,MEX-5 binding,Exocytosis inh,HTR2A ag,GASC-1 inh,VATPase regulator,others
O=C(COC(=O)c1c(Cl)cccc1Cl)NCC1CCCO1 (centres undefined),12,-,-,-,-,-,-,
CCOC(=O)Cn1c(S(=O)(=O)Cc2ccccc2)nc2ccccc21,-,-,-,-,-,-,-,
Cc1cc(C)nc(NS(=O)(=O)c2ccc(Br)cc2)n1,-,-,-,-,-,-,.,VLA-4 mod pick=-
COc1ccccc1CNC(=O)COC(=O)Cc1c[nH]c2ccccc12,-,-,-,-,-,-,.,
O=C(c1ccc([N+](=O)[O-])o1)N1CCN(c2nc3ccc(F)cc3s2)CC1,67,-,-,-,-,-,41,
O=C(CN1C(=O)/C(=C\c2ccccc2Br)Oc2ccccc21)NCCCN1CCOCC1,-,-,-,-,-,-,.,
CC1=C(C(=O)Nc2cc(C(=O)NCc3ccccc3)ccc2C)SCCO1,55,.,.,-,-,.,-,
COc1ccccc1N(C(=O)CCl)c1cn(C(C)=O)c2ccccc12,-,-,-,-,-,-,.,
Cc1ccc(S(=O)(=O)Nc2ccc(N(C)C)cc2)cc1,-,-,-,-,-,-,.,VLA-4 mod pick=-
COc1ccc(CNC(=O)CN2CCN(c3ccccc3O)CC2)cc1OC,-,-,-,-,-,-,.,
COc1ccc(-c2csc3ncnc(N4CCN(CCO)CC4)c23)cc1,-,-,-,-,-,-,.,
Cc1cccc(Nc2ncnc3onc(-c4cccc(Cl)c4)c23)c1C,-,-,-,-,-,-,.,
C=CC[n+]1c(/C=C/c2ccc(OC(C)=O)c(OC)c2)ccc2ccccc21,-,-,-,-,-,-,.,
CCOC(=O)c1c(C)c(-c2ccccc2)n(CC(=O)NCCCN(CC)CC)c1C,15,-,-,?,-,-,-,
CCC(COC(C)=O)Nc1nc2c([nH]1)c(=O)n(C)c(=O)n2C (centres undefined),-,-,-,-,-,-,.,
CCOC(=O)C(=O)N=Nc1c(O)[nH]c2ccccc12,-,-,-,-,-,-,-,
N#Cc1cc(-c2ccccc2)nnc1Sc1ccc(F)cc1,-,-,-,-,-,-,.,
CCCCOc1ccc(C(=O)OCC(=O)Nc2cc(C)c(C)cc2[N+](=O)[O-])cc1,-,-,-,-,-,-,.,
COC(C[C@@H](O)C[C@H](O)COCc1ccccc1)OC,31,.,-,-,-,?,-,
O=C(c1ccc2nc(N3CCOCC3)sc2c1)N1CCN(C(=O)c2ccco2)CC1,-,-,-,-,-,-,.,VLA-4 mod pick=-
CCOC(=O)Cn1c(=O)cnc2ccccc21,-,-,-,-,-,-,-,
O=C(NCC1CC1)c1cccs1,.,.,.,-,-,.,.,
COc1ccc(C(O)P(=O)(OCCC(C)C)c2ccc(N(C)C)cc2)cc1OC (centres undefined),-,-,-,-,-,-,.,
CCOC(=O)Cn1c(-c2ccc(Cl)nc2)nc2ccccc21,-,-,-,-,-,-,-,
CC(SCc1ccccc1)C(=O)Nc1ccccc1Br (centres undefined),11,-,-,-,-,-,-,
SMILES,V-ATPase pH,VLA-4 inh,MEX-5 binding,Exocytosis inh,HTR2A ag,GASC-1 inh,VATPase regulator,others
O=C(NC(=S)NC1CCSC1=O)c1cccs1 (centres undefined),8.3,-,-,-,-,-,-,
COc1cc2c(cc1OC)C(c1ccc(OC)c(OC)c1OC)CC(=O)N2 (centres undefined),-,-,-,-,-,-,.,VLA-4 mod pick=-
CC(=O)Nc1ccc2nc(CN3CCN(Cc4ccc(F)cc4)C(CCO)C3)ccc2c1 (centres undefined),11,-,-,-,-,-,-,
Cn1c(N)c(C(=O)c2ccc(F)cc2F)c(=O)n(C)c1=O,8.4,-,-,-,-,-,-,
Cc1ccc(C(=O)c2cc([N+](=O)[O-])ccc2N2CCOCC2)c(C)c1,-,-,-,-,15,-,.,VLA-4 mod pick=50;MOR ag counter=-;HTR2A ag conf=-
OC(CNCc1ccco1)Cn1c2ccc(Br)cc2c2cc(Br)ccc21 (centres undefined),-,67,-,78,-,-,.,VLA-4 mod pick=-;Granule exo CP1=-
O=C(c1ccc([N+](=O)[O-])o1)N1CCN(c2nc3c(Cl)cccc3s2)CC1,10.0,-,-,-,-,-,23,
O=C(COC(=O)c1c(Cl)ccc(Cl)c1Cl)NCC1CCCO1 (centres undefined),-,-,.,-,-,-,.,
CCCCN(C)CCCNC(=O)CN1C(=O)CSc2ccc(S(=O)(=O)N3CCOCC3)cc21,9.5,-,-,-,-,-,-,
COc1cc(/C=C2/S/C(=N/S(=O)(=O)c3ccccc3)NC2=O)c([N+](=O)[O-])cc1OC,-,52,-,-,18,-,.,VLA-4 mod pick=-;MOR ag counter=-;HTR2A ag conf=-
CCOC(=O)c1c(C)[nH]c(C(=O)COC(=O)c2ccccn2)c1C,-,-,-,-,-,-,.,VLA-4 mod pick=-
CCOC(=O)CNS(=O)(=O)c1cc(-c2nnc(Nc3ccc4c(c3)OCO4)c3ccccc23)ccc1C,-,61,-,-,17,-,.,VLA-4 mod pick=-;MOR ag counter=-;HTR2A ag conf=-
